From PubChem BioAssay (EPA / NIEHS)
Inconclusive results are not listed. The source made the active and inactive calls. The calls were made as follows: active = hit-call score of the fitted dose curve at least 0.9, where 1 is the maximum; inconclusive = response in the unintended direction; inactive = score below 0.9.

Experiment: ATG_M_32_TRANS: Attagene TRANS-FACTORIAL HepG2 Assay for M32 Transcription Factor (Internal Marker) (AID 2282984)
Conditions: HepG2 Attagene TRANS M32 internal marker reporter
Procedure: ATG_TRANS is a cell-based, multiplexed-readout assay that uses HepG2, a human liver cell line, with measurements taken at 24 hours after chemical dosing in a 24-well plate.ATG_M_32_TRANS is one of 30 assay component(s) measured or calculated from the ATG_TRANS assay. It is designed to make measurements of mRNA induction, a form of inducible reporter, as detected with fluorescence intensity signals by Reverse transcription polymerase chain reaction (RT-PCR) and Capillary electrophoresis technology.Data from the assay component ATG_M_32_TRANS was analyzed into 1 assay endpoint. This assay endpoint, ATG_M_32_TRANS, was analyzed in the positive analysis fitting direction relative to DMSO as the negative control and baseline of activity. Using a type of inducible reporter, measures of mRNA for gain-of-signal activity can be used to understand the background control at the transcription factor-level as they relate to the gene . Furthermore, this assay endpoint can be referred to as a secondary readout, because this assay has produced multiple assay endpoints where this one serves a background control function. To generalize the intended target to other relatable targets, this assay endpoint is annotated to the background measurement intended target family, where the subfamily is internal marker.
Human liver HepG2 cells are transiently transfected with multiple reporter transcription units (MRTUs) in 6-well plates using FuGene 6 reagent (Roche; 3 ml FuGene/1 mg DNA). The MRTU constructs are regulated by a cis-regulating element (promoter). […] A major difference between the CIS and TRANS system is that in CIS activities of endogenous TFs are measured, whereas the TRANS assay evaluates changes in activities of exogenous, chimeric NR-Gal4 proteins. […] At the end of 24 hour incubation, total RNA was isolated using TriZol reagent (Invitrogen). The isolated RNA is then reverse-transcribed using oligo(dT) primer and Mo-MLV reverse transcriptase (Invitrogen) with DNAse I (Ambion) treatment for 30 min. The one-tenth of the produced cDNA was amplified by PCR using Taq DNA polymerase (Invitrogen) and two reporter sequence-specific primers. The PCR products were fluorescently labeled by primer extension with 6-arboxyfluorescein (6-FAM) 5'-labeled reporter sequence-specific primer (2 min at 95 C, 20 s at 68 C and 10 min at 72 C) and these products were digested with 5U of HpaI (New England Biolabs) for 2h at 37 C. The fragments were purified using Qiaquick PCR columns (Qiagen), analyzed on an ABI 3130xL genetic analyzer (Applied Biosystems) with peak positions identified by using a set of X-rhodamine (ROX)-labeled MapMarker1000 molecular weight standards (BioVentures). The raw capillary electrophoresis data was processed using Attagraph software (Attagene).

Q: With CN(C)CCO as the compound, how does the outcome read?
A: inactive

Q: For CC(C)(O)C(=O)Nc1ccc([N+](=O)[O-])c(C(F)(F)F)c1, which outcome is on record?
A: inactive

Q: With Oc1ccc(C(c2ccc(O)cc2)(C(F)(F)F)C(F)(F)F)cc1 as the compound, how does the outcome read?
A: inactive

Q: Which outcome does the source give for C=CC(N)=O here?
A: inactive

Q: For O=C(N[C@H]1CN2CCC1CC2)c1cc2ccoc2cn1, which outcome is on record?
A: inactive

Q: With CCCN(CCC)N=O as the compound, how does the outcome read?
A: inactive

Q: Which outcome does the source give for Oc1ccc(Cl)cc1Cl here?
A: inactive

Q: Which outcome does the source give for COc1ccc(O)c(C(C)(C)C)c1 here?
A: inactive

Q: With ClC(Cl)=C(c1ccc(Cl)cc1)c1ccc(Cl)cc1 as the compound, how does the outcome read?
A: inactive

Q: With NS(=O)(=O)C(F)(F)C(F)(F)C(F)(F)C(F)(F)C(F)(F)C(F)(F)C(F)(F)C(F)(F)F as the compound, how does the outcome read?
A: inactive

Q: With O=C(O)C(F)(F)C(F)(F)C(F)(F)C(F)(F)C(F)(F)C(F)(F)C(F)(F)C(F)(F)F as the compound, how does the outcome read?
A: inactive

Q: Which outcome does the source give for Clc1ccc(C(c2ccccc2Cl)C(Cl)(Cl)Cl)cc1 (stereo not given) here?
A: inactive

Q: For CCC(C)(CC)c1cc(NC(=O)c2c(OC)cccc2OC)on1, which outcome is on record?
A: inactive

Q: Which outcome does the source give for Clc1ccc(Cl)cc1 here?
A: inactive

Q: For C[C@]12CCC(=O)C=C1CC[C@@H]1[C@@H]2CC[C@]2(C)C(=O)CC[C@@H]12, which outcome is on record?
A: inactive

Q: Which outcome does the source give for Cc1cc2c3c(c1)C(c1ccccc1)=N[C@@H](NC(=O)c1ccncc1)C(=O)N3CC2 here?
A: inactive

Q: For Oc1c(Cl)c(Cl)c(Cl)c(Cl)c1Cl, which outcome is on record?
A: inactive

Q: Which outcome does the source give for c1ccc(-c2ccccc2)cc1 here?
A: inactive

Q: For O=C(O)C(F)(F)C(F)(F)C(F)(F)C(F)(F)C(F)(F)C(F)(F)C(F)(F)C(F)(F)C(F)(F)F, which outcome is on record?
A: inactive

Q: For CCCCCCCCOC(=O)c1ccccc1C(=O)OCCCCCCCC, which outcome is on record?
A: inactive

Q: With O=S(=O)(O)C(F)(F)C(F)(F)C(F)(F)C(F)(F)F as the compound, how does the outcome read?
A: inactive

Q: Which outcome does the source give for Nc1ccc(-c2ccc(N)cc2)cc1 here?
A: inactive

Q: Which outcome does the source give for Clc1ccc(C(Cl)(Cl)Cl)cc1 here?
A: inactive

Q: For Cc1ccccc1CO[C@@H]1C[C@@]2(C(C)C)CC[C@]1(C)O2, which outcome is on record?
A: inactive

Q: For CC1=C2C[C@H]3[C@@H](CC=C4C[C@@H](O)CC[C@@]43C)[C@@H]2CC[C@]12O[C@@H]1C[C@H](C)CN[C@H]1[C@H]2C, which outcome is on record?
A: inactive

Q: With CO/C=C(/C(=O)OC)c1ccccc1COc1cccc(C(F)(F)F)n1 as the compound, how does the outcome read?
A: inactive

Q: For ClC1=C(Cl)[C@]2(Cl)[C@@H]3[C@@H]4C[C@@H]([C@H]5O[C@@H]45)[C@@H]3[C@@]1(Cl)C2(Cl)Cl, which outcome is on record?
A: inactive

Q: Which outcome does the source give for OCC(O)CO here?
A: inactive

Q: With CC#Cc1cc(C)nc(Nc2ccccc2)n1 as the compound, how does the outcome read?
A: inactive

Q: For CCCCCCCCCc1ccc(O)cc1, which outcome is on record?
A: inactive

Q: Which outcome does the source give for O=S(=O)(O)C(F)(F)C(F)(F)C(F)(F)C(F)(F)C(F)(F)C(F)(F)F here?
A: inactive

Q: With Sc1ccccc1 as the compound, how does the outcome read?
A: inactive

Q: Which outcome does the source give for CCCCCCCCCC[N+](C)(C)CCCCCCCCCC here?
A: inactive

Q: For CC(C)(c1ccccc1)c1ccc(O)cc1, which outcome is on record?
A: inactive

Q: Which outcome does the source give for Cc1cc(-c2ccc(N)c(C)c2)ccc1N here?
A: inactive

Q: With Cc1ccccc1[N+](=O)[O-] as the compound, how does the outcome read?
A: inactive

Q: With c1cc2ccc3cccc4ccc(c1)c2c34 as the compound, how does the outcome read?
A: inactive

Q: For CCOC(=O)C(O)(c1ccc(Cl)cc1)c1ccc(Cl)cc1, which outcome is on record?
A: inactive

Q: Which outcome does the source give for CCNc1nc(NC(C)C)nc(SC)n1 here?
A: inactive

Q: With ClC1=C(Cl)[C@]2(Cl)[C@@H]3[C@H]4C[C@H]([C@@H]5O[C@H]45)[C@@H]3[C@@]1(Cl)C2(Cl)Cl as the compound, how does the outcome read?
A: inactive
